The results in this text go back to PubChem BioAssay.

Several values for one entry are separate records, joined by “and”; a condition that tells them apart may be missing. Identical values can stand only once. Activity calls are given as the source filed them.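 How the source made its calls, unless noted: active means thallium flux through the channel raised or lowered by more than 3 SD from vehicle-only wells, actives on both sides; inactive means the rest.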

The subject of assay [1] is F380Y. Nature of the assay: BK channel mutant inhibitors and activators – cell-based, U2OS BacMam, thallium flux, beta subunits, selectivity assay, profiling panel (AID 1259406).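 Further: initial slope of Thallos dye fluorescence rise after thallium is added; log ratio against the mean of 0.3% DMSO vehicle wells on the same plate.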 To be noted: U2OS BacMam BK variants, at 30 µM.
The test system of assay [2] is F380Y/beta1. The description is as above. As to conditions: U2OS BacMam BK variants, at 30 µM.
In assay [3] the test system is F380Y/beta2Delta. The description is as above. To be noted: U2OS BacMam BK variants, at 30 µM.
In assay [4] the test system is F380Y/beta4. Described as above. To be noted: U2OS BacMam BK variants, at 30 µM.
The target in assay [5] is Calcium-activated potassium channel subunit alpha-1 (Homo sapiens) + Leucine-rich repeat-containing protein 26 (Homo sapiens) (UniProt Q12791+Q2I0M4). The description is as above. To be noted: U2OS BacMam BK variants, F380Y/Slo1WT/gamma1, at 30 µM.
Calcium-activated potassium channel subunit alpha-1 (Homo sapiens) + Leucine-rich repeat-containing protein 26 (Homo sapiens), sequence (Q2I0M4 whole entry, looked up, one chain of several): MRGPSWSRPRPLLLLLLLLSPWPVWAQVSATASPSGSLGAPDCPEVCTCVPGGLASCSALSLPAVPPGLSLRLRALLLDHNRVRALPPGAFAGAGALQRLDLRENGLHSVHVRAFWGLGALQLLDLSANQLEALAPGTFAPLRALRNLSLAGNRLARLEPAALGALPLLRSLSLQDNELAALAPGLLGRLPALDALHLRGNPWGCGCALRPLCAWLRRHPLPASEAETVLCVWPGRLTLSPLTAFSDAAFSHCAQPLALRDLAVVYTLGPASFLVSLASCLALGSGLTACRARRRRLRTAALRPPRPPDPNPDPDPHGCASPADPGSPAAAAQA
Assay [6] concerns R275C. Described as above. To be noted: U2OS BacMam BK variants, at 30 µM.
Assay [7] deals with R275C/beta1. Described as above. To be noted: U2OS BacMam BK variants, at 30 µM.
The test system of assay [8] is R275C/beta2Delta. Described as above. To be noted: U2OS BacMam BK variants, at 30 µM.
In assay [9] the test system is R275C/beta4. The description is as above. As to conditions: U2OS BacMam BK variants, at 30 µM.
For assay [10], the system named is R275C/Slo1WT/beta2. The description is as above. As to conditions: U2OS BacMam BK variants, at 30 µM.
A short description of assay [11]: P. berghei load reduction in hepatocytes – cell-based, HepG2, luciferase luminescence, HepG2 viability, primary screen (AID 624349; in the data active means parasite load remaining mostly below about 12%, no sharp cut-off; inactive means mostly above about 10%;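 further: 100% = mean of DMSO negative control wells on the same plate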). To be noted: P. berghei liver stage in HepG2, luciferase luminescence, concentration not given here; parasite load remaining: stronger effect = lower value; viability: measured here: HepG2 viability without parasites.
Assay [12] can be described thus: signal quenchers or enhancers, Cy5 substrate/SSB – biochemical, NIH Clinical Collection, E. coli SSB, artefact control for HCV NS3 helicase inhibitor project (AID 743268; call rule not given here). As to conditions: Cy5-oligo bound E. coli SSB, fluorescence interference.
Assay [13] deals with Hepatitis C virus NS3 helicase. Nature of the assay: blockers of NS3h binding to DNA – biochemical, fluorescence polarization, NIH Clinical Collection, primary screen (AID 743270; call rule not given here). To be noted: NS3 helicase binding to Cy5-dT15 DNA, stronger effect = higher value, concentration not given here. In general terms: Polarisation of emitted light reports the rotation of a fluorescent probe.
Assay [14] has as its target Single-stranded DNA-binding protein (Escherichia coli (strain K12)) (UniProt P0AGE0). Nature of the assay: SSB-ssDNA binding inhibitors – biochemical, fluorescence polarization, NIH Clinical Collection, counter-screen for HCV NS3 helicase inhibitor project (AID 743271; in the data active means inhibition above about 28%). To be noted: E. coli SSB-DNA binding, stronger effect = higher value, concentration not given here.
Assay [15] can be described thus: compounds distorting NS3 helicase fluorescence signal – biochemical, NIH Clinical Collection, artefact control for HCV NS3 helicase inhibitor project (AID 743272; call rule not given here;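 further: HCV NS3 helicase with a Cy5 labelled single stranded DNA probe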). As to conditions: fluorescence interference counterscreen, HCV NS3 helicase assay; stronger effect = lower value.
Assay [16] can be described thus: modulation of C. elegans fzo-1 (AID 1259413; call rule not given here;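 further: fzo-1 mutant C. elegans worms in liquid wells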). To be noted: C. elegans fzo-1 modulator screen, mean read-out; stronger effect = higher value.
Assay [17] can be described thus: EMT-state selective cytotoxicity in co-culture – imaging, PC-3E GFP, TEM4-18 mCherry, primary screen (AID 1345086;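 active means compounds killing one labelled cell type while sparing the other, by normalised counts and ratio limits, not self-fluorescent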;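 on all read-outs here: cells exposed to compound for 72 h before imaging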;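 on red/green cell ratio (normalised): normalised mesenchymal count divided by normalised epithelial count so high means epithelial killing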). To be noted: PC-3E GFP / TEM4-18 mCherry co-culture, imaging cell counts, at 1 µM; for red/green cell ratio (normalised): actives lie on both sides, counts scaled to control wells, 1 = unselective.
Assay [18] is described as follows: viability loss with induced miR-34 in A549 – imaging, A549 dox-inducible miR-34, nuclei and caspase counts, primary screen (AID 1347080;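 active means compounds whose cell count with miR-34 switched on is under 0.7 times the count with it off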). As to conditions: A549 miR-34 inducible, Hoechst nuclei count, 48 h.
A short description of assay [19]: MELAS cybrid and Rieske KO viability enhancers – cell-based, MELAS cybrids, Rieske KO mouse fibroblasts, CellTiter-Glo, primary screen (AID 1508586;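 active means mean z-score across replicates of 1.96 or higher in either the MELAS or the Rieske mutant cell line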;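 further: z relative to plate mean and SD of compound and empty wells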). As to conditions: low glucose. On the technique in general: In ATP-based viability assays light output follows the ATP content of the culture.
Setting [20] is: measured here: epithelial PC-3E GFP cell survival.
Where [21] appears, read: measured here: mesenchymal TEM4-18 mCherry cell survival.
[22] abbreviates: stronger effect = lower value, cell number ratio, induced over uninduced.
The mark [23] stands for this setting: measured here: relative caspase fold change +Dox/-Dox.
[24] abbreviates: measured here: total cells with miR-34 induction, stronger effect = lower value.
Where [25] appears, read: measured here: total cells without miR-34 induction.

Turning to `Cn1c(C(=O)O)ccc1S(=O)(=O)N(Cc1ccccc1)Cc1ccccc1`, the log fold change Tl+ flux in assay [1] was 0.0347 (inactive); in [2], 0.205 (active); in [3], 0.0498 (inactive); in assay [4], 0.139 (active); in assay [5] it was 0.000486 (inactive); in [6] it was 0.00591 (inactive). In addition, the log fold change Tl+ flux was 0.0906 (inactive) in [7], 0.0893 (active) in assay [8], 0.11 (active) in assay [9] and 0.0146 (inactive) in assay [10].
In the case of `Cc1cc(Sc2nnc(N=CN(C)C)s2)c2ccccc2n1`, the log fold change Tl+ flux in assay [1] was 0.0126 (inactive); in [2] it was 0.0257 (inactive); in assay [3], -0.0453 (inactive); in [4], -0.0187 (inactive); in [5], 0.011 (inactive); in assay [6], 0.0403 (inactive). Also, the log fold change Tl+ flux in [7] was 0.0231 (inactive); in assay [8], 0.0658 (inactive); in [9], 0.0604 (inactive); in [10] it was 0.0405 (inactive).
With `CN1CC(=O)N2[C@H](c3ccc4c(c3)OCO4)c3[nH]c4ccccc4c3C[C@@H]2C1=O`, in assay [11], the parasite load remaining is 101% (inactive). Further, the viability in [11] was 81.8%. The fluorescence ratio in [12] and in [15] was 1 (inactive) throughout. Further, the inhibition is -0.4% (inactive) in assay [13] and -0.1% (inactive) in [14]. In addition, in [16], the mean signal was 261 (inactive). For the same compound, the red/green cell ratio (normalised) in assay [17] was 1 (inactive). For the same compound, the normalised cell number in assay [17] (setting [20]) was 1.08; in [17] (setting [21]), 1.07. The log fold change Tl+ flux in [1] is 0.0711 (inactive); in assay [2], 0.0938 (inactive); in [3] it was 0.00366 (inactive); in assay [4] it was 0.0361 (inactive); in assay [5], -0.0237 (inactive); in assay [6] it was -0.0348 (inactive). For the same compound, the log fold change Tl+ flux was 0.198 (active) in assay [7], 0.0543 (inactive) in [8], 0.0558 (inactive) in assay [9] and 0.00498 (inactive) in [10].
On to `CC(CCCCC(=O)Nc1ccc(C(F)(F)F)cc1)NCCc1cnc[nH]1` (configuration not stated), for which the parasite load remaining in [11] was 54.5% (inactive). The same compound returned a viability in [11] of 67%. Moreover, the values for the fluorescence ratio in assay [12] and in [15] were 0.96 (inactive) and 0.92 (inactive), respectively. Besides, the inhibition in [13] is -8.95% (inactive); in assay [14] it was -4.33% (inactive). In assay [16], the mean signal is 233 (inactive). Also, the fold change is 0.859 (inactive) and 0.909 (inactive) in assay [18] (setting [22]); 1.55 and 0.779 in [18] (setting [23]). Moreover, the cell count in assay [18] (setting [24]) was 8900 and 8240; in assay [18] (setting [25]), 10400 and 9060. Further, the log fold change Tl+ flux in [1] was 0.0425 (inactive); in assay [2], 0.0554 (inactive); in [3], -0.00659 (inactive); in [4], -0.0291 (inactive); in [5], 0.0127 (inactive); in [6], -0.0675 (inactive). Besides, the log fold change Tl+ flux in assay [7] is 0.0449 (inactive); in assay [8], 0.0193 (inactive); in [9], 0.0332 (inactive); in assay [10], 0.00571 (inactive).
Turning to `CN(C)CCc1c[nH]c2ccc(Cn3cncn3)cc12`, the parasite load remaining in assay [11] was 45% (inactive) and 103% (inactive). In assay [11], the viability is 99.5% and 78.1%. Besides, the fluorescence ratio in [12] is 1.13 (inactive); in assay [15], 0.91 (inactive). Besides, the inhibition in assay [13] is 0.4% (inactive); in assay [14] it was 5.29% (inactive). Also, the mean signal in assay [16] is 236 (inactive). In addition, in assay [17], the red/green cell ratio (normalised) is 0.92 (inactive). The normalised cell number turned out to be 1.24 in assay [17] (setting [20]) and 1.13 in assay [17] (setting [21]). For the same compound, the fold change was 0.991 (inactive) and 0.886 (inactive) and 0.916 (inactive) in [18] (setting [22]); 1.31 and 0.982 and 5.76 in assay [18] (setting [23]). The cell count in assay [18] (setting [24]) is 7610 and 7730 and 12300; in assay [18] (setting [25]) it was 7680 and 8720 and 13400. Further, the z-score was -0.276 (inactive) and 0.545 (inactive) in assay [19] (MELAS cybrid survival, CellTiter-Glo 48 h, stronger effect = higher value); 0.697 and -0.263 in assay [19] (Rieske KO mouse fibroblast survival, CellTiter-Glo 72 h). The log fold change Tl+ flux in assay [1] is -0.0521 (inactive); in [2] it was -0.0483 (inactive); in [3], 0 (inactive); in assay [4] it was 0.0107 (inactive); in assay [5] it was 0.0357 (inactive); in assay [6], -0.121 (active). In addition, the log fold change Tl+ flux in [7] was -0.00809 (inactive); in assay [8] it was -0.0421 (inactive); in assay [9], 0.00222 (inactive); in assay [10], 0.0127 (inactive).

What is called viability is a per cent measure of how many cells are alive, often set against a control. The inhibition is the drop in the measured response relative to a control, in per cent.
